G9a block = blocks human histone lysine methyltransferase G9a; Potency, µM (doses to about 102 µM), actives largely listed as inhibitors; 8.8% of 350,000 active; G9a H3K9 monomethylation, AlphaScreen, 2 h; also: nearly all actives have a fitted effect of over 75% in size
Target sequence (Q96KQ7 913-1193 limits assumed): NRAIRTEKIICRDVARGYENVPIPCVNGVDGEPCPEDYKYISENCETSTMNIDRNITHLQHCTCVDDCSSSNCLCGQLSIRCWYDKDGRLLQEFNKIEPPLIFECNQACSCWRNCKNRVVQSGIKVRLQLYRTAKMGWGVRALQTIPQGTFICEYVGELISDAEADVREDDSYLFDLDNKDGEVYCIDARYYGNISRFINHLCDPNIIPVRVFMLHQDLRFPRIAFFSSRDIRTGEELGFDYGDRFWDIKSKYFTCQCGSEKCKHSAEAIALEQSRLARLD
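Readings reflect AlphaScreen signal from monomethyl-H3K9 antibody detection. HMT at 20 nM; substrate b-H3K9 500 nM; cofactor SAM 20 uM; 2 h RT reaction; compounds tested as titrations in qHTS with 15 min preincubation.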
HP1b chromo inh = inhibitors of HP1-beta chromodomain binding to methylated histone tails | P83916 | AlphaScreen HP1-beta / biotin-H3K9me3 peptide binding | Potency, µM (titrated, usually from 114 µM), most hits filed as inhibitors | 0.56% of 390,000 active | AID 540317; also: nearly all actives have a fitted effect of over 70% in size
Target sequence (P83916 whole entry, looked up): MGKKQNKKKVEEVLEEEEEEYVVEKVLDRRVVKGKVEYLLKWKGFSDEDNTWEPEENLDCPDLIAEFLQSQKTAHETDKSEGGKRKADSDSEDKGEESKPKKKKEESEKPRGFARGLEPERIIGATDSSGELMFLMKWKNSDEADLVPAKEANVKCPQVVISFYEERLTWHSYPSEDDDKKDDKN
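HP1-beta protein (50 nM final) preincubated 30 min at room temperature with biotinylated H3(1-18)K9me3 peptide (50 nM) in PBS pH 7.4, 0.01% Tween-20, then compound added for 30 min. AlphaScreen streptavidin donor/nickel chelate acceptor beads (10 ug/mL final), 30 min dark, luminescence read.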
BAZ2B block = inhibitors of human BAZ2B bromodomain; Q9UIF8; AlphaScreen BAZ2B-H3K14Ac peptide displacement; Potency, µM (top dose mostly 114 µM), most hits filed as inhibitors; 4.4% of 360,000 active; AID 504333; also: nearly all actives have a fitted effect of over 60% in size
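AlphaScreen displacement: compounds (up to 110uM) incubated 30 min at room temperature with a preformed 50 nM BAZ2B/50 nM biotinylated H3K14Ac peptide complex in PBS pH 7.4 with Tween-20. Donor and acceptor beads at 10 ug/mL final added, 20 min light-protected before reading.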
JMJD2A Tudor inh = blocks the human JMJD2A Tudor domain. Potency, µM (series often up to 114 µM), most hits filed as inhibitors. 4.4% of 390,000 active. AlphaScreen JMJD2A-Tudor / H3K4me3 peptide binding; also: nearly all actives have a fitted effect of over 50% in size
Sfp inh = blocks B. subtilis Sfp PPTase activity; Biochemical Sfp PPTase activity, qHTS; 3.5% of 310,000 active; AID 1490; Q9F4F7; Potency, µM, hits mostly inhibitors;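 also: the enzyme is Sfp with the accession as filed and its product quenches rhodamine fluorescence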
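Buffer: 50 mM Hepes-Na pH 7.6, 10 mM MgCl2, 0.01% Nonidet P-40, 0.01% BSA. Enzyme 15 nM, pre-exposed to compound 15 min; substrates then added and fluorescence change tracked over 30 min.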
Numbers stand for hits; n = inactive; u = inconclusive; x = not tested or not shown; [ ] = dose if it differs, or a comment. Sampled rows, rich in hits. Any-hit rate of the full collection: about 12%. Calls follow the shape of the dose curve; as a rule, active = well fitted curve in the direction sought with a large enough effect; inconclusive = small, poorly fitted or top-dose-only effect, or another doubt; inactive = no such curve, though single readings can be large; an effect the other way counts as inactive or inconclusive.

SMILES | G9a block | HP1b chromo inh | BAZ2B block | JMJD2A Tudor inh | Sfp inh
COc1ccccc1NC(=O)N1CCCC1C(=O)Nc1ccc(NC(C)=O)cc1 (configuration not stated) | n | n | n | n | n
O=C(CSc1n[nH]c(-c2ccncc2)n1)Nc1ccccc1C(F)(F)F | 25µM | n | n | n | n
CCN1CCN(S(=O)(=O)Cc2ccccc2)CC1 | n[12.7 µM] | n | n | n | n
O=C(O)CCN1C(=O)/C(=C\c2ccc(-c3nc4ccccc4s3)o2)SC1=S | u | 18µM | u | 4µM | 45µM
COCCN(C(=O)COC(=O)Cc1coc2cc3c(cc12)CCC3)c1c(N)n(Cc2ccccc2)c(=O)[nH]c1=O | 39.8µM | u | 50.1µM | 44.7µM | x
CCOC(=O)c1cc(C)nc(SC)c1C#N | 50µM | n | n | n | 79µM
COc1cccc(N2CCN(C(=O)CCS(=O)(=O)c3ccc4c(c3)oc(=O)n4C)CC2)c1 | n[0.0925 µM] | n | n | n | n
O=C(c1cccs1)N1N=C(c2ccccc2)CC1c1ccc(O)cc1 (configuration not stated) | u | u | n | n | 20µM
Cc1nnsc1Sc1cccc(C(F)(F)F)c1 | n | n | n | n | n
Cc1c(NC(=O)CN2C(=O)NC(C)(c3ccc(OC(F)F)cc3)C2=O)c(=O)n(-c2ccccc2)n1C (configuration not stated) | 50µM | n | n | n | x
CCc1cc(-c2[nH]ncc2-c2ccc([N+](=O)[O-])cc2)c(O)cc1OC | 50.1µM | u | 39.8µM | 50.1µM | n
CCc1ccc2oc(-c3ccc(OC)cc3)cc(=Nc3cccc(C(=O)O)c3)c2c1 | u | n | n | 14.1µM | u
CCCCN(C(=O)COC(=O)CSc1ccc([N+](=O)[O-])cc1)c1c(N)n(CCC)c(=O)[nH]c1=O | u | n | n | n | x
Cc1ccc(-n2c(CCC(=O)O)ccc2-c2cccs2)cc1C | u | n | u | u | 45µM
CC(=O)Nc1ccc(SC[C@H](C)CN2CC[C@H](O)CCC2=O)cc1 | n[2.33 µM] | n | n | n | x
O=C(CSc1nnc(-c2ccc(O)cc2)n1Cc1ccco1)c1ccccc1 | 50.1µM | n | n | n | u
CN(CC(=O)NCc1ccccn1)S(=O)(=O)c1ccc(F)cc1 | n | n | n | n | n
CCn1c2ccccc2c2cc(/C(C)=N/O)ccc21 | n | n | n | n | n
CC(=O)c1nc(N2C(=O)CC(Cc3cccc(C)c3)C2=O)sc1C (configuration not stated) | n | n | n | n | n
COc1cc(OC)c(NC(=O)c2ccc3c(Cl)c4c(nc3c2)CCCC4)cc1Cl | n | n | n | n | x
O=C(NCc1ccco1)C1CCCN(c2nnc(-n3cccc3)s2)C1 (configuration not stated) | n | u | u | 56µM | n
COc1cc(NC(=O)CN(C)S(=O)(=O)c2ccc3c(c2)CC(C)N3C(C)=O)cc(OC)c1OC (configuration not stated) | n | n | n | n | n
C=CCSc1nc2c(c(=O)[nH]c(=O)n2C)n1CC | u | u | n | n | 14.1µM
CCN1CCN(C(=O)c2ccc3c(c2)N(Cc2ccc(C)cc2)CCS3)CC1 | 79µM | n | n | n | n
COc1cccc(C(=O)NCC(=O)N/N=C(\C)Cc2ccccc2)c1 | n | n | n | n | n
SMILES | G9a block | HP1b chromo inh | BAZ2B block | JMJD2A Tudor inh | Sfp inh
O=S(=O)(NCCN1CCOCC1)c1cccs1 | 40µM | n | n | n | n
COc1ccc(/C(C)=C2/SC(=S)N(CCC(=O)O)C2=O)cc1 | n | n | u | u | u
C[C@@H]1[C@@H](Sc2ccccc2)CC(=O)O[C@@H]1c1ccc(-c2ccccc2)cc1 | x | n | x | n | n
Cc1nc2c(c(C)nn2-c2ccccc2)c(C)c1CCC(=O)NCCc1ccccc1 | n | n | n | n | x
O=[N+]([O-])c1ccc(/C=N/NC2=NS(=O)(=O)c3ccccc32)cc1 | n | n | n | n | n
COc1cc(NC(=O)c2ccc3nsnc3c2)cc(OC)c1OC | u | n | u | n | n
COc1ccccc1CNc1ccc2c(c1)CCC2 | n[0.501 µM] | n | n | u | n
FC(F)(F)c1ccccc1-n1c(-c2ccco2)n[nH]c1=S | 16µM | n | n | n | n
Cc1cccnc1NC(=O)Cn1nc(-c2ccccc2)oc1=S | 50µM | n | n | 79µM | n
O=C(Oc1cccc(C(=S)N2CCOCC2)c1)c1cccc([N+](=O)[O-])c1 | 44.7µM | n | n | n | n
CCN1C(=O)[C@H]2[C@@H](c3ccc(-c4ccc5c(c4)OCO5)cc3)N3CCC[C@@]3(C(=O)OC)[C@H]2C1=O | n[2.33 µM] | n | n | n | x
Cc1ccc(/C=N/Nc2nc(C(C)(C)C)cs2)o1 | 10µM | u | 45µM | 45µM | 50µM
Cc1c(Cl)cccc1-n1c(CCC(=O)O)ccc1-c1cccs1 | u | n | n | n | x
O=C(Cc1c(F)cccc1Cl)NNC(=S)Nc1ccc(S(=O)(=O)Nc2ncccn2)cc1 | 28.2µM | n | n | n | n
Cc1ccc(C(=O)CSc2n[nH]c(-c3ccco3)n2)cc1C | u | n | u | n | n
CN(C)C(=O)CSc1nc(-c2ccccc2)c(-c2ccccc2)o1 | 13µM | u | u | n[11.4 µM] | n
COc1cc(C(=O)OC(C)CN2C(C)CCCC2C)cc(OC)c1OC (configuration not stated) | n | n | n | n | n
CC(=O)OC1CC2C(C)(C)C(O)C=C[C@@]2(C)C2CC[C@@]3(C)C(c4ccoc4)OC(=O)C4OC43[C@]12C (some centres not stated) | x | x | x | x | n
CC(C)CN(C(=O)CC1OC(=O)c2ccccc21)c1c(N)n(Cc2ccccc2)c(=O)[nH]c1=O (configuration not stated) | 56µM | n | n | n | x
Cc1ccc(S(=O)(=O)NCCOc2cc(C)ccc2C)cc1 | n | n | n | n | n
Cc1ccc(C)c(S(=O)(=O)N2CCN(C(=O)/C=C/c3ccco3)CC2)c1 | n[12.7 µM] | u | u | 45µM | x
Cn1c(=O)oc2cc(S(=O)(=O)N3CCN(Cc4ccc5c(c4)OCO5)CC3)ccc21 | n[0.501 µM] | n | n | n | n
O=C1NC(c2cccc(Br)c2)=N/C1=C\c1ccco1 | u | n | u | u | u
Cc1ccc(SCC(=O)Nc2ccc3oc(-c4ccc(F)cc4)nc3c2)cc1 | n | n | n | n | x
Cc1ccc(C)c(SCC(=O)Nc2cccc(S(=O)(=O)N3CCOCC3)c2)c1 | n[0.501 µM] | n | n | n | x
SMILES | G9a block | HP1b chromo inh | BAZ2B block | JMJD2A Tudor inh | Sfp inh
COc1ccc(-n2c(=O)c3ccccc3c3ccccc3c2=O)cc1 | 10µM | n | n | n | n
Cc1cc(C)cc(OCC(=O)N/N=C/c2ccccn2)c1 | u | n | 79µM | u | u
O=C(NCCc1ccccc1)c1nn(-c2ccccc2Cl)nc1CO | n | n | n | n | x
O=C(Oc1ccc(-c2cnc3ccccc3n2)cc1)c1ccc(Cl)c([N+](=O)[O-])c1 | u | n | n | n | n
COc1ccc(CC(=O)N(C)Cc2cccc(OC)c2OC)cc1S(=O)(=O)N1CCOCC1 | n | n | u | n | x
CCN1CCN(c2nc(NCCO)c3ccccc3n2)CC1 | 40µM | n | n | n | n
Cc1ccc(OC(C)C(=O)N/N=C/c2ccccn2)cc1 (configuration not stated) | 1.4µM | n | 71µM | n | n
